The values below come from ChEMBL document CHEMBL1157539, “Thousands of chemical starting points for antimalarial lead identification” (Nature, 2010).

As a reminder, the Inhibition is the change of the read-out against control, counted positive when it falls.

Molecules are shown by their SMILES.

One test has as its system Plasmodium falciparum. Kind of test: GSK_TCMDC: Inhibition of Plasmodium falciparum 3D7 in whole red blood cells, using parasite LDH activity as an index of growth. Test compounds present at 2uM. The test is classed as functional.
`C=CCC(CC=C)N1C(=O)C(c2ccccc2)(c2ccccc2)N=C1N.O=CO` had an Inhibition of 98%.

In the case of `CN(C)c1cc(C(=O)N[C@@H](Cc2ccccc2)[C@H](O)CNC2CCCCC2)cc2[nH]ccc12.O=CO`, the Inhibition turned out to be 98%.

The molecule `CCN(CC)CCNC(=O)c1ccc(NC(=O)c2oc3c(Cl)cccc3c2C)cc1` came in with an Inhibition of 98%.

In turn, `O=C(C=Cc1ccc(Cl)c(Cl)c1)NCCCCCN1CCC(CCNS(=O)(=O)c2ccc(F)cc2)CC1` displayed an Inhibition of 88%.

A further test concerns Plasmodium falciparum. Briefly: GSK_TCMDC: Inhibition of Plasmodium falciparum Dd2 in whole red blood cells, using parasite LDH activity as an index of growth. Test compounds present at 2uM. It is filed as functional.
Molecule `Br.Oc1ccccc1CCNC1CCc2ccccc2C1` (centres undefined) registered an Inhibition of 95%.

Turning to `Cc1[nH]c2ccc(C#N)cc2c(=O)c1Br`, the Inhibition stood at 61%.

Molecule `Cc1ccc(/C=C/C(=O)NCCCCCN2CCN(C(=O)Nc3ccc(Cl)c(C(F)(F)F)c3)CC2)cc1` yielded an Inhibition of 0%.

Take `COc1ccc(-c2cccc(CNC3CCN(CC4Cn5c(=O)ccc6ccc(F)c4c65)CC3)c2)cc1.O=C(O)C(F)(F)F` (centres undefined): the Inhibition turned out to be 74%.

`N=C(/N=C(/NCCCCCCN/C(=N\C(=N)Nc1ccc(Cl)cc1)N1CCOCC1)N1CCOCC1)Nc1ccc(Cl)cc1` had an Inhibition of 91%.

The molecule `O=C(NC1CC1)c1ccc(N2CCCC(COc3ccccc3F)C2)nc1` (centres undefined) returned an Inhibition of 92%.

Molecule `O=C(NC1CCCCC1)N(Cc1cccc(-c2ccc(CNCCc3ccccc3)cc2)c1)C1CCN(Cc2ccccc2)CC1.O=C(O)C(F)(F)F` yielded an Inhibition of 93%.

In turn, `Cl.c1ccc2c(Nc3ccc(Oc4ccc(Nc5c6ccccc6nc6ccccc56)cc4)cc3)c3ccccc3nc2c1` displayed an Inhibition of 99%.

Regarding `O=C(O)C(F)(F)F.c1cncc(CCNCc2cccc(-c3csc(-c4nc5ccccc5[nH]4)c3)c2)c1`, the Inhibition is listed as 98%.

Consider `CCCCCc1cc(OCCN(C)C)cc2c1C(=O)CC(C)(C)O2.Cl`, for which the Inhibition is reported as 0%.

`Fc1ccccc1COc1ccc(Nc2ncnc3ccc(I)cc23)cc1Cl` showed an Inhibition of 37%.

With `CCC(NCc1ccc(-c2cncc(C(=O)NCC(C)C)c2)cc1)c1ccccc1.O=C(O)C(F)(F)F` (centres undefined), the Inhibition came out at 8%.

Take `CC(C)(O)CC(C)(C)c1cc(Cl)ccc1O`: the Inhibition worked out at 1%.

As for `CCCN(CCCN(CCCN(CCC)C(C)C)c1cc(C)nc(Nc2ccc(Cl)cc2)n1)C(C)C.O=C(O)C(=O)O`, the Inhibition amounted to 99%.

On to `O=C(N[C@@H](Cc1ccccc1)C(=O)NC1CCCCCC1)c1ccc(O)c(-c2ccc(Cl)c(Cl)c2)c1`, for which the Inhibition came to 99%.

On to `COc1ccc2nccc([C@@H](O)CN3CCC(NCc4nc5ccc(F)cc5[nH]4)CC3)c2c1.O=C(O)C(=O)O`, for which the Inhibition is 4%.

On to `COCCn1c(-c2cccc(Cl)c2)nn(-c2ccc([N+](=O)[O-])cc2C#N)c1=S`, for which the Inhibition was 100%.

In the case of `N#Cc1ccc(Cn2ccc3c4c(N)nc(N)nc4ccc32)cc1`, the Inhibition came to 95%.

On to `COC(=O)c1cccc(NC(=O)NC2CCN(c3ccnc(Nc4ccc(OC)cc4)n3)C2)c1` (centres undefined), for which the Inhibition was determined as 65%.

On to `CCCNC(=O)C1Cc2c([nH]c3cc(Br)ccc23)C2(CCN(CCc3ccccc3)CC2)N1` (centres undefined), for which the Inhibition was found to be 26%.

Molecule `CC1CN(Cc2csc(Nc3ccccc3)n2)CC(C)O1` (centres undefined) registered an Inhibition of 81%.

`CC1=C(C(=O)OC(C)C)C(c2ccccc2Cl)C2=C(CC(c3ccccc3)CC2=O)N1` (centres undefined) returned an Inhibition of 84%.

`Cc1noc(-c2ccc(NC[C@@H](C)NC[C@H](O)c3cccc(Cl)c3)cc2)n1` gave an Inhibition of 84%.

`Cn1nccc1C(=O)NCCNCc1cccc(-c2ccc(-c3nc4ccccc4[nH]3)s2)c1.O=C(O)C(F)(F)F` yielded an Inhibition of 94%.

`Cc1ccc(-n2c(=O)c3cccnc3n2CC(=O)Nc2cccc(C)c2C)cc1` gave an Inhibition of 20%.

`CC(=O)Nc1cccc(C(=O)Nc2ccc(-c3cccc(-c4nc5cc(F)ccc5[nH]4)c3)cc2)c1` showed an Inhibition of 8%.

For `COc1ccc2nccc(N3CCC(SCCNCc4ccc5c(n4)NC(=O)CS5)C3)c2n1.Cl` (centres undefined), the Inhibition was 100%.

As to `O=C(c1ccc2ccccc2n1)N1CCCc2cc(Br)ccc21`, the Inhibition is 74%.

Take `O=C(Nc1ccc(Br)cc1)N(CCN1CCOCC1)CC(O)COCc1ccc(F)cc1.O=C(O)C(F)(F)F` (centres undefined): the Inhibition turned out to be 3%.

On to `O=C(Nc1ccnc(N2CC3CC2CN3Cc2cccc(O)c2)c1)c1ccc(F)cc1.O=C(O)C(F)(F)F` (centres undefined), for which the Inhibition was determined as 0%.

`Cl.O=C(Nc1cccc(-c2nn3ncccc3c2-c2ccnc(Nc3cccnc3)n2)c1)c1c(F)cccc1F` displayed an Inhibition of 70%.

The molecule `CCc1c[nH]c2c(N3CCCCS3(=O)=O)cc(C(=O)N[C@@H](Cc3ccccc3)[C@H](O)CNCc3cccc(OC)c3)cc12.O=CO` came in with an Inhibition of 91%.

With `Cc1cccc2nc(-c3ccc(-c4ccc(CN5CCC(CCN6CCCCC6)CC5)cc4)cc3)[nH]c12.O=C(O)C(F)(F)F`, the Inhibition is reported as 100%.

`COc1cc(NC(=O)/C=C/c2ccccc2OC(F)(F)F)cc(OCCN2CCCCC2)c1.O=C(O)C(=O)O` gave an Inhibition of 6%.

Turning to `Clc1ccc(-c2ccc(C=NNc3nc(=Nc4ccccc4)[nH]c(=Nc4ccccc4)[nH]3)o2)cc1Cl`, the Inhibition is on record as 75%.

`CN1CCN(CCCN(Cc2ccc(-c3ccc(CNCc4ccc5c(c4)OCO5)cc3)cc2)C(=O)CCC2CCCC2)CC1.O=C(O)C(F)(F)F` came in with an Inhibition of 85%.

With `C=CCC(CC=C)N1C(=O)C(c2ccccc2)(c2ccccc2)N=C1N.O=CO`, the Inhibition turned out to be 97%.

`CN(C)c1cc(C(=O)N[C@@H](Cc2ccccc2)[C@H](O)CNC2CCCCC2)cc2[nH]ccc12.O=CO` had an Inhibition of 97%.

`CCN(CC)CCNC(=O)c1ccc(NC(=O)c2oc3c(Cl)cccc3c2C)cc1`: the Inhibition turned out to be 68%.

As for `O=C(C=Cc1ccc(Cl)c(Cl)c1)NCCCCCN1CCC(CCNS(=O)(=O)c2ccc(F)cc2)CC1`, the Inhibition was determined as 0%.
